BAZ2B block – qHTS Assay for Inhibitors of BAZ2B. hit rate 4.4% among 360,000. AlphaScreen BAZ2B-H3K14Ac peptide displacement. Bromodomain adjacent to zinc finger domain protein 2B (Homo sapiens), Q9UIF8. Potency, µM (titrated, usually from 114 µM), inactives show at the highest dose activity change, negative = inhibition, hits mostly inhibitors; also: % is scaled to controls: 0 for no effect and ±100 for the full control effect; nearly all actives have a fitted effect of over 60% in size
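BAZ2B (50 nM) with biotin-H3(5-23)K14Ac peptide (50 nM) in PBS pH 7.4, 0.01% Tween-20, preformed 30 min, then compound 30 min at room temperature; top concentration 110uM. AlphaScreen streptavidin donor/nickel chelate acceptor beads (10 ug/mL final), 20 min dark, signal read.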
JMJD2A Tudor inh – qHTS Assay for Inhibitors of JMJD2A-Tudor Domain; Lysine-specific demethylase 4A (Homo sapiens), O75164; AlphaScreen JMJD2A-Tudor / H3K4me3 peptide binding; Potency, µM (top dose mostly 114 µM), for inactives: top-dose activity change, negative = inhibition, hits mostly inhibitors; hit rate 4.4% among 390,000; AID 504339, 2011; also: % is scaled to controls: 0 for no effect and ±100 for the full control effect; nearly all actives have a fitted effect of over 50% in size
L3MBTL1 inh – qHTS Assay for the Inhibitors of L3MBTL1; Potency, µM (doses to about 57.1 µM), inactives show at the highest dose activity, negative = inhibition, hits mostly inhibitors; hit rate 0.66% among 230,000; AlphaScreen L3MBTL1–H3K9me1 peptide binding; AID 485360, 2010; also: % is scaled to controls: 0 for no effect and ±100 for the full control effect; nearly all actives have a fitted effect of over 60% in size
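L3MBTL1 (50 nM) pre-complexed 30 min with biotinylated H3(1-15)K9me1 peptide (75 nM), then compounds added for 30 min at room temperature; AlphaScreen streptavidin donor/nickel chelate acceptor beads (10 ug/mL final) read after 30 min dark incubation.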
HP1b binding inh – HTS for Inhibitors of HP1-beta Chromodomain Interactions with Methylated Histone Tails. Potency, µM (doses to about 114 µM), for the others: top-dose activity change, negative = inhibition, hits mostly inhibitors. hit rate 0.56% among 390,000. AID 540317, 2011. AlphaScreen HP1-beta / biotin-H3K9me3 peptide binding. Chromobox protein homolog 1 (Homo sapiens), P83916; also: nearly all actives have a fitted effect of over 70% in size
Target sequence (P83916 whole entry, looked up): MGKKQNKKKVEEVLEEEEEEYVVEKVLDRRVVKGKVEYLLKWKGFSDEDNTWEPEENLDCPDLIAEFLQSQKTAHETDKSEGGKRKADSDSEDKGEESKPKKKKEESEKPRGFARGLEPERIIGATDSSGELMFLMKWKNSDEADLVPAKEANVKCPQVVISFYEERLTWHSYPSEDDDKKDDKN
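HP1-beta protein (50 nM final) preincubated 30 min at room temperature with biotinylated H3(1-18)K9me3 peptide (50 nM) in PBS pH 7.4, 0.01% Tween-20, then compound added for 30 min. AlphaScreen streptavidin donor/nickel chelate acceptor beads (10 ug/mL final), 30 min dark, luminescence read.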
PLK1 PBD inh – qHTS for Inhibitors of PLK1-PDB (polo-like kinase 1 - polo-box domain): Primary Screen; Plk1 PBD binding of FITC phosphopeptide, fluorescence polarization; hit rate 2.8% among 360,000; Serine/threonine-protein kinase PLK1 (Homo sapiens), P53350; Potency, µM, inactives show max response, negative = inhibition, actives largely listed as inhibitors; AID 720504, 2013; also: series mostly up to about 57 µM; % is scaled to controls: 0 for no effect and ±100 for the full control effect; nearly all actives have a fitted effect of over 65% in size
VDR inhibitor – Inhibitors of the vitamin D receptor (VDR): qHTS | hit rate 0.93% among 400,000 | AID 504847, 2011 | VDR-SRC2-3 peptide fluorescence polarization, 2 h | Vitamin D3 receptor (Homo sapiens), P11473 | Potency, µM, for the others: max response, negative = inhibition, most hits filed as inhibitors; also: % is scaled to controls: 0 for no effect and ±100 for the full control effect
Target sequence (P11473 whole entry, looked up): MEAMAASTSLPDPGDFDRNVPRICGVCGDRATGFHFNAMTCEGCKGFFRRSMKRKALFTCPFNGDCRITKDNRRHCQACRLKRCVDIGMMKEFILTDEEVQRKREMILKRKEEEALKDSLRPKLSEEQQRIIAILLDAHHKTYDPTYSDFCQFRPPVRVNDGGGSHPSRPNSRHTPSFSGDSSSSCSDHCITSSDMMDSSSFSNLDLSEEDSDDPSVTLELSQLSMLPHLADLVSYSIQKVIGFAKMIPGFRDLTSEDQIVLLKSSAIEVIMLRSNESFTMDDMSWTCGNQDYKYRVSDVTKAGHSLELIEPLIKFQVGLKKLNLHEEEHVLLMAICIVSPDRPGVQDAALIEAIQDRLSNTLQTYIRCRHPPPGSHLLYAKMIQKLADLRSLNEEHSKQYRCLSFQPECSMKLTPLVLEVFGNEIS
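Reagent solutions, kept cold and dark, are dispensed first; compounds are then pinned in at 23 nl, plates briefly spun, and incubated 2 h at ambient temperature. Inhibition of VDR–SRC2-3 peptide binding is read by fluorescence polarization.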
Active calls of the source: *; ? = inconclusive; . = no result shown; ! = not active in a repeat; [ ] = another dose, or the depositor's remark. Sampled rows, rich in hits. Any-hit rate of the full collection: about 6.9%. Calls follow the shape of the dose curve; as a rule, active = well fitted curve in the direction sought with a large enough effect; inconclusive = small, poorly fitted or top-dose-only effect, or another doubt; inactive = no such curve, though single readings can be large; an effect the other way counts as inactive or inconclusive. Potency is read from the fitted curve at half-maximal effect.

SMILES	BAZ2B block	JMJD2A Tudor inh	L3MBTL1 inh	HP1b binding inh	PLK1 PBD inh	VDR inhibitor
CS(=O)(=O)N(Cc1ccccc1)c1ccc(C(=O)Nc2ccc(Cl)cc2)cc1	5%	-5%	.	42%	.	-13%
CCOc1ccc(NC(=O)C2CCCN(S(=O)(=O)c3ccc4[nH]c(=O)ccc4c3)C2)cc1 (centres undefined)	-24%	50µM*!	.	6%	27µM*	-20%
COc1ccc(Cl)cc1N=C1NC(=O)CC(C(=O)Nc2ccccc2C(F)(F)F)S1 (centres undefined)	-27%	-21%	.	10%	.	12%
Clc1cccc(-c2ccc(CNCCSc3nnnn3-c3ccccc3)o2)c1	?	27%	.	49%	.	5%
COc1cccc(OCCCCN2CC(C)OC(C)C2)c1 (centres undefined)	?	6.3µM*	.	?	1%	3%
COc1ccc(Cn2nnc3c(=O)[nH]c(C(=O)NCCc4ccc(F)cc4)nc32)cc1OC	-1%	79µM*	3%	12%	?	?
O=C(/C=C/c1ccc2c(c1)OCCCO2)c1ccccc1O	?	?	-3%	?	0%	?
CC(c1ccc(F)cc1)n1c(-c2cccs2)n[nH]c1=S (centres undefined)	-31%	?	-7%	20%	-14%	-4%
CNCCOc1ccccc1OC(C)C	?	2.2µM*	3%	-25%	-3%	9%
Oc1cccc(/C=N\Nc2nncc(-c3ccccc3)n2)c1	-11%	-25%[11.4 µM]	37%	-1%	21µM*	?
COc1ccc(N2C(=O)C(Cl)=C(N3CCOCC3)C2=O)cc1	-2%	-8%	29%	37%	0%	28µM*
Cc1cc(S(=O)(=O)N(C)CCc2ccccc2)ccc1-n1cnnn1	0%	6%	-9%	26%	-5%	?
CSc1sc2ccccc2[n+]1CCCS(=O)(=O)[O-]	-38%	89µM*	7%	6%	?	35µM*
Cc1nn(CCCC(=O)Nc2cccc(C(F)(F)F)c2)c(=O)c2nn(-c3ccccc3)c(C)c12	-7%	-12%	.	17%	.	10%
Cc1cc2nc(/C(C#N)=C/c3ccncc3)[nH]c2cc1C	-20%	-13%[11.4 µM]	3%[11.4 µM]	2%	27µM*	22µM*
COCCN(Cc1cc2cc(C)ccc2nc1Cl)C(=O)Nc1ccccc1OC	-6%	-1%	-18%	44%	1%	-6%
N#Cc1cccc(-c2nc(NCc3ccccc3)c3ccccc3n2)c1	.	.	.	.	.	45µM*
Cc1nc(NCCCn2ccnc2)c2ccccc2n1	-9%	89µM*	5%	21%	-3%	8%
O=[S+]([O-])(c1ccc2c(c1)OCCO2)N1CCN([S+](=O)([O-])c2c(F)cc(O)cc2F)CC1	.	-23%	.	.	.	.
CCCCNC(=O)N1CCc2ccccc2C1	0%	-32%[57.1 µM]	-2%	?	30µM*	?
O=C(CCc1ccccc1)NNC(=O)COc1ccc(Br)cc1	5%	20µM*	.	50µM*	-5%	-4%
O=S(=O)(NC1CCCC(NS(=O)(=O)c2c(F)cccc2F)C1)c1ccc2c(c1)OCCO2 (centres undefined)	.	-10%	.	.	.	.
COC(=O)c1ccccc1NC(=O)CN1C(=O)c2ccccc2C1=O	.	-11%	.	30%	0%	7%
COc1ccc(CCN2C(=O)NC(NC(C)=O)(C(F)(F)F)C2=O)cc1OC (centres undefined)	-5%	0%	9%	48%	-1%	-11%
Cc1ccc(C)c(OCCCCN2CCCCC2)c1	-20%	32µM*	.	-10%	2%	6%
SMILES	BAZ2B block	JMJD2A Tudor inh	L3MBTL1 inh	HP1b binding inh	PLK1 PBD inh	VDR inhibitor
CC(=O)Nc1ccc(CN2CCN(C3CCCC3)C(CCO)C2)cc1 (centres undefined)	5%	-8%	8%	15%	-23%	11%
Cc1cc(=O)[nH]c(-n2[nH]c3c(c2=O)CCCC3)n1	13µM*	2.2µM*	-3%	22%	-10%	10%
O=c1[nH]c2ccccc2c(O)c1-[n+]1ccccc1	-4%	-23%	1%	17%	-5%	-12%
COc1ccc2cc(C(=O)/C=C/c3cc(OC)c(O)c(OC)c3)ccc2c1	?	?	.	?	1%	-21%
COc1ccc(/C=C/c2nc(C#N)c(N3CCC(C(N)=O)CC3)o2)cc1OC	-17%	-7%	.	64%	.	-5%
COc1cc(OC)c(-c2c3cc(O)c(=O)cc-3oc3cc(O)c(O)cc23)cc1OC	1.1µM*	1.1µM*	0.79µM*	-90%	-57%	-15%
CC(=O)O[C@H]1[C@H](O)[C@H](Oc2c(O)c(C)c3c4c2[C@@H](C)CC[C@@H]4[C@@H](C)C[C@H]3C=C(C)C)O[C@@H](C)[C@H]1O	.	32µM*	-9%	-21%	-17%	-6%
COc1ccccc1-c1ccc2c(c1)C(C)(Cc1ccc(F)c(Cl)c1)C(=O)N2 (centres undefined)	.	.	.	.	4%	.
c1ccc(COc2ccc(OCCCN3CCCCC3)cc2)cc1	?	40µM*	.	?	-19%	-24%
Nc1nc(C(=O)N2CCOCC2)nn1S(=O)(=O)c1ccccc1	50µM*	20µM*	-3%	20%	1%	3%
Cc1ccc(C(=O)c2nc3c(n2O)CCCC3)cc1	5%	35µM*	.	-2%	-1%	12%
O=C(O)CSc1c2c(nc3cc(C(=O)Nc4ccc(F)c(Cl)c4)ccc13)CCC2	79µM*	?	.	-1%	.	-18%
COc1ccc(NC(=S)NCCCCCC(=O)C[N+](=O)[O-])cc1	?	-31%	.	?	24µM*	?
O=C(Cc1cccc2ccccc12)NC(=S)Nc1cccc(C(=O)O)c1	?	-23%	8%	-16%	?	-9%
CCC1CN2CCC1CC2[C@@H](NC(=S)Nc1cc(C(F)(F)F)cc(C(F)(F)F)c1)c1cccc2ccc(OC)cc12 (some centres undefined)	.	.	.	.	.	-12%
COc1ccc(CCNC(=O)CC2SC(N)=NC2=O)cc1OC (centres undefined)	-7%	?	-2%	-12%[57 µM]	21µM*	?
O=C1NC2(CCCCC2)C(=O)N1/N=C/c1ccccc1Br	-16%	-15%	.	35%	-4%	-12%
O=C(CSC1=NNC(c2ccccn2)S1)Nc1ccccc1 (centres undefined)	5.6µM*	6.3µM*	.	42%	-10%	-12%
COc1ccc(C(O)c2nc3ccccc3n2C(C)C)cc1 (centres undefined)	1%	-13%[11.4 µM]	.	-8%	24µM*	?
O=C(NCCCN1CCCC1)c1ccc(CS(=O)(=O)c2ccc(Cl)cc2)o1	-14%	0%	.	41%	-7%	-14%
COCCn1c(=O)c(-c2cc(F)cc(F)c2)nc2cnc(Nc3cccc(OC)c3)nc21	.	.	.	.	.	-1%

Bioassay records: PubChem BioAssay, National Center for Advancing Translational Sciences (NCATS)
